# From PubChem BioAssay (NCATS)
# Results filed as inconclusive are left out. Where a call stands in place of a potency, no number is given. The source made the active and inactive calls. Calls follow the shape of the dose curve; as a rule, active = well fitted inhibition curve with a large enough effect; inconclusive = small, poorly fitted or top-dose-only effect; inactive = flat fitted curve, though single readings scatter.
# Test: Primary qHTS for inhibitors of nuclear receptor binding SET domain protein 2 (NSD2) in an isogenic RCH-ACV NSD2 p.E1099K mutant (9B) (AID 1645876); also: nearly all actives have a fitted effect of over 70% in size
smiles,measurement,value
Nc1ccn(CC(CO)OCP(=O)(O)O)c(=O)n1 (stereo unspecified),Potency,inactive
